Source: PubChem (National Center for Advancing Translational Sciences (NCATS))
A selection: hits, their analogues and other compounds. The true share with any hit is near 5.5%.
RORgamma inh: qHTS for inhibitors of ROR gamma transcriptional activity. Potency, µM (titrated, usually from 53.6 µM), actives largely listed as inhibitors. Nuclear receptor ROR-gamma (Mus musculus), P51450. 5.4% of 310,000 active. Drosophila S2 Gal4-RORgamma UAS-luciferase reporter, 20 h; note: nearly all actives have a fitted effect of over 60% in size
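Luminescence from a UAS-regulated Photinus luciferase reporter in stably transfected Drosophila Schneider cells is measured; decreased signal marks ROR gamma inhibition. Fusion expression is induced by 700 uM copper sulfate for 20 hr.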
CtBP-E1A inh: qHTS Assay for Inhibitors of the CtBP/E1A Interaction. CtBP / adenovirus E1A interaction (AlphaScreen). AlphaScreen GST-E1A/His-CtBP binding, 1536-well; hits give low values. activity change, % (concentration not given with the values). 0.49% of 340,000 active. AID 651724, 2012; in the data active = activity change below about -65%; inconclusive = mostly about -30% to -63%
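In 5 uL wells, 23 nL compound meets equimolar GST-E1A and His-CtBP (5X stock 125 nM each) for 2 h, 37 °C. Beads (5X, 50 ug/mL) then 1 h, 37 °C, dark.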
VP16 counter: VP16 counterscreen qHTS for inhibitors of ROR gamma transcriptional activity. Drosophila S2 Gal4-VP16 UAS-luciferase, luminescence, 20 h. Potency, µM (doses to about 53.6 µM), actives largely listed as inhibitors. 3.5% of 310,000 active;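 note: Gal4-VP16 expression switched on by copper sulfate through the metallothionein promoter; nearly all actives have a fitted effect of over 50% in size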
Six1-Eya2 blk: qHTS Assay for Inhibitors of the Six1/Eya2 Interaction; AlphaScreen GST-Six1/His-Eya2 binding, biochemical; hits give low values; 0.56% of 360,000 active; AID 651725, 2012; activity change, % (no concentration beside the values); Homeobox protein SIX1 (Homo sapiens) + Protein phosphatase EYA2 (Homo sapiens), …; in the data active = activity change below about -65%; inconclusive = mostly about -30% to -63%
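AlphaScreen with GST-Six1 and His-Eya2 (5X mix: 250 nM and 500 nM), glutathione donor and nickel acceptor beads; buffer 50 mM Tris pH 8.0, 300 mM NaCl, 1 mM TCEP; 1 h at 37 C in the dark.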
MBNL1-CUG inh: qHTS Assay for Inhibitors of MBNL1-poly(CUG) RNA binding; 0.036% of 280,000 active; AID 2675, 2010; Muscleblind-like protein 1 (Homo sapiens), Q9NR56; TR-FRET MBNL1-His/biotin-(CUG)12 binding, 665/545 ratio; Potency, µM (top dose mostly 57.5 µM), actives largely listed as inhibitors; active = well fitted inhibition curve with a large enough effect in the signal ratio, with a control signal flat, not every such curve was filed as active; inconclusive = small, poorly fitted or top-dose-only effect, or effect the other way, or a change in a side signal; inactive = no such curve, though single readings can be large or run the other way; the % refers to the signal ratio
Target sequence (Q9NR56 whole entry, looked up): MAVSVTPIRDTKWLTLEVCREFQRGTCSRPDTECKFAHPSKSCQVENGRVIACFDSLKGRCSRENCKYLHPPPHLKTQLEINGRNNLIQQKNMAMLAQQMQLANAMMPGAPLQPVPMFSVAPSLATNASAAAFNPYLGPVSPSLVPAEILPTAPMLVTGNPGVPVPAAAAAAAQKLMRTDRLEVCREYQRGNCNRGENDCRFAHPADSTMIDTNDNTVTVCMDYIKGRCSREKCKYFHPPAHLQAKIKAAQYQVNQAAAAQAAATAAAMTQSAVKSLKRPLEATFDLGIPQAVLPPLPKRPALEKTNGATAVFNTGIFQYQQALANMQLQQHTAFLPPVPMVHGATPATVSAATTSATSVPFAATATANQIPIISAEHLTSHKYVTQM
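TR-FRET readout: Ex 340 nm, 665/545 nm emission ratio, normalized to buffer-only (basal) and MBNL1-(CUG)12 controls. Complex of MBNL1-His with Biotin-(CUG)12, compounds 92 nM–58 uM, incubated 60 min at room temperature.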
CBFb RUNX1 block: qHTS Assay for Compounds Blocking the Interaction Between CBF-beta and RUNX1 for the Treatment of Acute Myeloid Leukemia; AID 1477, 2009; 230,000 tested, under 10 active; Runt-related transcription factor 1 (Homo sapiens) + Core-binding factor subunit beta …; AlphaScreen CBFb-His/RUNX1-biotin binding, biochemical; Potency, µM (series often up to 59.8 µM), hits mostly inhibitors
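Room-temperature protein-protein interaction test with 30 nM each of His-tagged CBF-beta and biotinylated RUNX1, 15 min with compound, then 90 min with nickel plus streptavidin beads. Signal read in AlphaScreen mode.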
Hits are given with their value; 0 = inactive; ? = inconclusive; - = no result given; [ ] = dose if it differs, or a comment. Unless noted, calls come from the whole dose curve; as a rule, active = well fitted curve in the direction sought with a large enough effect; inconclusive = small, poorly fitted or top-dose-only effect, or another doubt; inactive = no such curve, though single readings can be large; an effect the other way counts as inactive or inconclusive.

SMILES	RORgamma inh	CtBP-E1A inh	VP16 counter	Six1-Eya2 blk	MBNL1-CUG inh	CBFb RUNX1 block
Cc1ccc(-n2c(-c3ccncc3)n[nH]c2=S)cc1C	0	0	0	0	0	0
C[C@@H]1CN([C@@H](C)CO)C(=O)c2cc(-c3ccncc3)cnc2O[C@H]1CN(C)C(=O)c1cccc(F)c1	-	0	-	0	-	-
CCc1ccc(S(=O)(=O)/N=C2\C=C(Nc3ccc(C(=O)O)cc3)C(=O)c3ccccc32)cc1	11.2µM	?	?	0	?	-
CCOC(=O)c1cnc(-n2nc(C)cc2C)nc1Nc1ccc(O)cc1	0	0	0	0	-	0
Fc1cccc(NC(=S)N2CCc3ccccc32)c1	8.91µM	0	?	0	0	-
Cc1[nH]c2ccc(Br)cc2c(=S)c1C/C=C/Cl	7.9µM	0	0	0	0	0
CC(C)CN(C(=O)CCC(=O)OCC(=O)NCCc1ccccc1)c1c(N)n(CC(C)C)c(=O)[nH]c1=O	0	0	0	0	0	-
Oc1ccc(N=Nc2ccc3c(c2)OCCO3)c2ncccc12	0.316µM	-	0.398µM	-75.8	-	-
O=C(CSc1nnc(CNC(=O)c2ccco2)o1)Nc1ccc(F)cc1F	0	0	0	0	0	-
CN1CCN(C2=C(NS(=O)(=O)c3ccccc3)C(=O)c3ccccc3C2=O)CC1	11µM	0	13µM	0	?	-
CCSc1nc2sc3c(c2c(=O)[nH]1)CC(C)(CC)OC3 (centres undefined)	0	0	0	0	0	0
CC1=CC(C)(C)NC(=S)N1C(C)c1ccccc1 (centres undefined)	2.2µM	0	4µM	0	0	-
S=C(NCc1cccs1)Nc1cccc2ccccc12	3.55µM	0	?	0	0	0
Cc1ccc(S(=O)(=O)NC(=O)NC2=NC(C)(C)N(c3ccc(Cl)c(Cl)c3)C(N)=N2)cc1	-	0	-	0	-	-
COc1ccc(C(=O)Cn2cnc3ccc(Cl)cc3c2=O)cc1F	0	0	0	0	0	-
COc1ccc(/C=N/NC(=O)c2nc(-c3ccccc3)n(-c3ccccc3)n2)c(O)c1	2.2µM	?	6.3µM	?	0	0
CCN(C(=O)COC(=O)CNS(=O)(=O)c1ccc(C)cc1)C1CCS(=O)(=O)C1 (centres undefined)	-	0	-	0	-	-
O=S(=O)(NC1CCc2ccccc21)c1ccccc1 (centres undefined)	-	0	-	0	-	-
CN(C)CCNC(=S)NC1CCCCC1	0	-	0	0	0	0
CCn1c(CN2CCN(CCO)CC2)nc2ccccc21	0	-	0	0	0	0
COc1cccc(/C=C/C(=O)Nc2cccc(C(C)=O)c2)c1OC	1.4µM	0	?	0	0	0
O=[N+]([O-])c1ccc(NNS(=O)(=O)c2cc(Cl)ccc2Cl)nc1	13µM	0	?	0	?	-
Clc1ccccc1N=C1NN=C(c2cccs2)CS1	11µM	0	?	0	0	?
CN(C)C(=O)CCSC(SCCC(=O)O)c1cccc(/C=C/c2ccc3ccc(Cl)cc3n2)c1 (centres undefined)	?	-	0	-	-	-
O=[N+]([O-])c1ccc(/C=N/Nc2ncccc2[N+](=O)[O-])s1	-	0	-	0	-	-
Cn1ncc2cc(NC(=S)NC(=O)c3ccccc3)ccc21	10µM	0	?	0	0	0
O=C(NCc1ccco1)c1cc(C(=O)C2CCCCC2)c[nH]1	0	0	0	0	0	0
O=C(NC12CC3CC(CC(C3)C1)C2)c1ccc([N+](=O)[O-])o1	?	0	?	0	?	-
COc1cc([N+](=O)[O-])cc(/C=N\NC(=O)C2COc3ccccc3O2)c1O (centres undefined)	0.45µM	-	3.2µM	-89	-	-
Cc1ccc(NC(=S)NNC(=S)NNc2ccccc2)cc1C	-	0	-	?	-	-
